Data from PubChem BioAssay (NCATS).
Where “and” joins values, the source holds several entries; their conditions need not be identical. Equal values may be shown once. Inconclusive results are not listed. Calls of active or inactive are those of the source. Unless noted, the call rests on the fitted dose curve; in most records, active means well fitted curve in the direction sought with a large enough effect; inconclusive means small, poorly fitted or top-dose-only effect, or another doubt; inactive means no such curve, though single readings can be large; an effect the other way counts as inactive or inconclusive.

What was measured:
[1] = qHTS profiling of the MIPE4 collection as inhibitors of Plasmodium falciparum (3D7) proliferation (AID 743344; call rule not given here;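 further: scaled between DMSO vehicle wells and 0.29 µM artemisinin as full inhibition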); details: P. falciparum 3D7 in erythrocytes, SYBR Green DNA fluorescence, 72 h; at 28.5 µM unless noted
Summary of the method: (§1)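 Parasite DNA was quantified by SYBR Green I fluorescence (ex 485, em 535 nm) after overnight lysis in saponin/Triton buffer at room temperature. Cultures at 0.3% parasitemia and 2.5% hematocrit were first exposed to compound for 72 h at 37 C; signals were normalised to artemisinin (0.29 uM) and vehicle wells.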

[2] = qHTS profiling of the MIPE4 collection as inhibitors of Plasmodium falciparum (DD2) proliferation (AID 743345; call rule not given here); details: P. falciparum Dd2 in erythrocytes, SYBR Green DNA, 72 h; at 28.5 µM unless noted
Summary of the method: as §1

[3] = qHTS profiling of the MIPE4 collection as inhibitors of Plasmodium falciparum (DD2) proliferation (Rep 2) (AID 743346; call rule not given here); details: P. falciparum Dd2 in erythrocytes, SYBR Green DNA, 72 h; at 28.5 µM unless noted
Summary of the method: as §1

[4] = qHTS profiling of the MIPE4 collection as inhibitors of Plasmodium falciparum (HB3) proliferation (AID 743347; call rule not given here;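 further: plate controls were DMSO vehicle wells for no effect and artemisinin wells for full effect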); details: P. falciparum HB3 in erythrocytes, SYBR Green DNA, 72 h; at 28.5 µM unless noted
Summary of the method: as §1

[5] = High-throughput drug toxicity screening in the BPDCN cell line Cal-1 (AID 1224825; call rule not given here); details: Cal-1 BPDCN cell viability, qHTS; at 45.8 µM (top of the series) unless noted
Summary of the method: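 Percent activity derived from CellTiter-Glo luminescence, scaling DMSO to 100% and 9.2 uM final bortezomib to 0%. BPDCN Cal-1 cells (500/well, RPMI plus 10% FBS) incubated with compounds 48 hours at 37C before reading.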

[6] = qHTS assay for measurement of the activity of small molecule inhibitors on Zika virus induced Caspase-3 activity in human iPSC derived neural progenitor cells (hNPCs) (AID 1224857); details: hNPCs ZIKV-induced caspase-3/7, Caspase-Glo luminescence, 6 h; series mostly up to 45.7 µM; further: % of control where 0% means no effect; nearly all actives have a fitted effect of over 65% in size
Summary of the method: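 Human iPSC-derived neural progenitor cells pretreated 1 hr with compounds, then infected with Zika virus (2 FFU/cell) for 6 hours at 37 C. Caspase-3/7 measured by Caspase-Glo luminescence; % inhibition calculated from induction scaled to uninfected (0%) and infected (100%) wells.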

[7] = qHTS assay for measurement of the activity of small molecule inhibitors on Zika virus induced Caspase-3 activity in human astrocytoma cells (AID 1224859); details: SNB-19 ZIKV-induced caspase-3/7, luminescence, 6 h; series mostly up to 45.7 µM;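 further: plate controls were ZIKV-infected untreated cells for no effect and uninfected cells for full effect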
Summary of the method: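 SNB-19 astrocytoma cells, 250/well, pretreated 1 h with compounds, then Zika virus at 2 FFU/cell for 6 h at 37 C; Caspase-Glo 3/7 luminescence after 30 min; percent inhibition normalised to uninfected and infected controls.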

[8] = qHTS Screen of the MIPE 4.0 Collection Against Ewings Sarcoma (RDES) (AID 1259252); details: RD-ES Ewing sarcoma viability, CellTiter-Glo, 48 h; series mostly up to 45.8 µM; further: nearly all actives have a fitted effect of over 35% in size; further: potency means the concentration at half of the fitted maximal effect
Summary of the method: (§2)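 Cells plated in serum-containing RPMI (5% FBS) and treated with compound dilutions for 48 h. Readout luminescent viability; normalization relied on vehicle (no inhibition) and media-only columns (full inhibition).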

[9] = qHTS Screen of the MIPE 4.0 Collection Against Ewings Sarcoma (TC71) (AID 1259253); details: TC71 Ewing sarcoma viability, CellTiter-Glo, 48 h; series mostly up to 45.8 µM; further: nearly all actives have a fitted effect of over 40% in size; further: potency means the concentration at half of the fitted maximal effect
Summary of the method: as §2

[10] = qHTS Screen of the MIPE 4.0 Collection Against Ewings Sarcoma (EW8) (AID 1259255); details: EW8 Ewing sarcoma viability, CellTiter-Glo, 48 h; series mostly up to 45.8 µM; further: nearly all actives have a fitted effect of over 35% in size; further: potency means the concentration at half of the fitted maximal effect;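 on viability: 100% = DMSO-treated cells and 0% = medium-only wells without cells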
Summary of the method: as §2

[11] = qHTS Screen of the MIPE 4.0 Collection Against Ewings Sarcoma (TC32) (AID 1259256); details: TC32 Ewing sarcoma viability, CellTiter-Glo, 48 h; series mostly up to 45.8 µM; further: nearly all actives have a fitted effect of over 45% in size; further: potency means the concentration at half of the fitted maximal effect
Summary of the method: as §2

[12] = P-glycoprotein substrates identified in KB-3-1 adenocarcinoma cell line, qHTS therapeutic library screen (AID 1346986); details: KB-3-1 parental cells viability, CellTiter-Glo, 72 h; series mostly up to 44.5 µM; further: nearly all actives have a fitted effect of over 60% in size
Summary of the method: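 Viability read by CellTiter-Glo after 72 h compound exposure in dose-response of KB-3-1 and KB-8-5-11 (P-gp-high) cells. Hits needed AC50 < 10 uM, >50% maximum response and curve class -1.1 to -2.4. Cherry-picks retested ± tariquidar, including pcDNA/MDR-19 HEK-293 pair.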

[13] = P-glycoprotein substrates identified in KB-8-5-11 adenocarcinoma cell line, qHTS therapeutic library screen (AID 1346987); details: KB-8-5-11 (P-gp overexpressing) viability, CellTiter-Glo, 72 h; series mostly up to 44.5 µM; further: nearly all actives have a fitted effect of over 65% in size; further: potency means the concentration at half of the fitted maximal effect
Summary of the method: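 Luminescence from CellTiter-Glo, read 5 min after addition, quantified survival of KB-8-5-11 (P-gp-overexpressing) cells exposed to compounds for 72 h. AC50 was derived from concentration-response curves.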

[14] = qHTS assay for cell viability of HEK293 cells (AID 743288); details: ATP luminescence (CellTiter-Glo), 18 h, stronger effect = lower value; further: on the % scale 0 is the no-effect control and ±100 the full control effect; nearly all actives have a fitted effect of over 50% in size
Summary of the method: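 After 18 h compound exposure at 37 C, parental HEK293 cells (2,000/well) are lysed with CellTiter-Glo and luminescence is read following 30 min at room temperature.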

[15] = qHTS assay for cell viability of the p53RE-bla HCT-116 cell line (AID 743292); details: p53RE-bla HCT-116 viability, ATP luminescence, 16 h; series mostly up to 95 µM; further: on the % scale 0 is the no-effect control and ±100 the full control effect; nearly all actives have a fitted effect of over 55% in size
Summary of the method: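 Quantitative high-throughput format: compounds in DMSO were pinned onto p53RE-bla HCT-116 cells (4,000/well) and incubated 16 h at 37 C. Total intracellular ATP, read by CellTiter-Glo luminescence, reflects viable cell number.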

SMILES | parasite growth, % of DMSO control [1] | parasite growth remaining, % of DMSO control (lower = more inhibition) [2] | parasite growth, % of control (lower = inhibition) [3] | growth, % of control [4] | viability (% of control) [5] | Potency [6] | Potency [7] | Potency [8] | Potency [9] | Potency [10] | Potency [11] | Potency [12] | Potency [13] | max response [14] | outcome [15]
CCc1cc(C(C)=NOCc2ccc(C3CCCCC3)c(C(F)(F)F)c2)ccc1CN1CC(C(=O)O)C1 | 6.45% | 69.4% | 41.3% | 11.3% | 19.7% | inactive | inactive | inactive | inactive | inactive | inactive | inactive | inactive |  | 
C[C@@H](Oc1ccc2[nH]nc(C=Cc3cnn(CCO)c3)c2c1)c1c(Cl)cncc1Cl | 5.43% | 8.67% | 16.4% | 5.78% | 6.51% | inactive | inactive | 3.32 µM (active) | 0.662 µM (active) | 0.418 µM (active) | 0.264 µM (active) |  | 0.332 µM (active) |  | 
O=C(CCCCCCC(=O)Nc1cccnc1)NO | 5.14% | 7.37% | 7.99% | 4.47% | 10.1% | inactive | inactive | 2.96 µM (active) | 5.26 µM (active) | 2.64 µM (active) | 5.26 µM (active) |  | 18.7 µM (active) |  | 
CC(C)(N)c1ccc(-c2nc3ccccc3nc2-c2ccccc2)cc1 | 21.6% | 18.1% | 26.5% | 18.5% | 4.03% | inactive | inactive | 26.4 µM (active) | 26.4 µM (active) | 20.9 µM (active) | 23.5 µM (active) |  | 418 nM (active) and 23.1 µM (active) |  | 
CO[C@@H]1[C@@H](O)[C@H](O)[C@@H](n2c3c(Cl)cccc3c3c4c(c5c6cccc(Cl)c6[nH]c5c32)C(=O)NC4=O)O[C@@H]1CO | 7.5% | 7.89% | 8.26% | 8.64% | 5.01% | inactive | inactive | 0.105 µM (active) | 0.0935 µM (active) | 0.105 µM (active) | inactive |  |  |  | 
N#CC(=Cc1ccc(O)c(O)c1)C(=O)NCc1ccccc1 | 42.9% | 87.2% | 51.8% | 48.1% | 45.8% |  | inactive | 23.5 µM (active) | 23.5 µM (active) | 18.7 µM (active) | 20.9 µM (active) | inactive | inactive |  | 
CCc1nc(-c2cccc(C)c2)c(-c2ccnc(NC(=O)c3ccccc3)c2)s1 | 21.9% | 47.6% |  | 29.7% | 25.7% | inactive |  | 14.8 µM (active) | 18.7 µM (active) | 20.9 µM (active) | 20.9 µM (active) |  | 20.9 µM (active) |  | 
O=C(C=Cc1ccc(CN(CCO)CCc2c[nH]c3ccccc23)cc1)NO | 4.37% | 6.71% | 8.38% | 2.54% | 3.46% | inactive | inactive | 0.209 µM (active) | 0.187 µM (active) | 0.148 µM (active) | 0.148 µM (active) |  | 0.59 µM (active) |  | 
O=C1c2cccc(O)c2C(=O)c2c(O)cc(CO)cc21 |  |  |  |  |  | inactive |  | inactive | inactive | inactive | inactive |  | inactive | -3.37% (inactive) | inactive
C#Cc1cccc(Nc2ncnc3cc(OCCOC)c(OCCO)cc23)c1 | 6.81% |  | 18.2% | 4.56% | 12.5% | inactive | inactive | 0.935 µM (active) | 18.7 µM (active) | 9.35 µM (active) | 8.33 µM (active) |  | 23.5 µM (active) |  | 
